MOR-DOR inv ag – inverse agonists of human mu-delta opioid receptor heterodimerization; cell-based MOR-DOR heterodimer luminescence, inverse agonism; hit rate 0.21% among 340,000; inhibition, % at 9.3 µM; in the data active = inhibition above about 22%, passing the limit was not always enough;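 note: 0% = cells with DMSO and 100% = wells without cells with DMSO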
Target sequence (P35372 whole entry, looked up): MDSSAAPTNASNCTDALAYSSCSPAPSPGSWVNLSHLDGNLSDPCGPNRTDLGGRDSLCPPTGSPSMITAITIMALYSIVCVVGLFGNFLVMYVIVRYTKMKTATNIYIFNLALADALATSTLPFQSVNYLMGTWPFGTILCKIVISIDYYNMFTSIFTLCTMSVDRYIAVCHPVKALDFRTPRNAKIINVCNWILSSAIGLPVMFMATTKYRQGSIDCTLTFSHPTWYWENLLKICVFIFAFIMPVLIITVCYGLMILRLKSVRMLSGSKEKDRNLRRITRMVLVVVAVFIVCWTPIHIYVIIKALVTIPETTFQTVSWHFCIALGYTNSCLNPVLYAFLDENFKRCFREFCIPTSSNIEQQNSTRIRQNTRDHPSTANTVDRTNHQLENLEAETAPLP
Target sequence (P41143 whole entry, looked up): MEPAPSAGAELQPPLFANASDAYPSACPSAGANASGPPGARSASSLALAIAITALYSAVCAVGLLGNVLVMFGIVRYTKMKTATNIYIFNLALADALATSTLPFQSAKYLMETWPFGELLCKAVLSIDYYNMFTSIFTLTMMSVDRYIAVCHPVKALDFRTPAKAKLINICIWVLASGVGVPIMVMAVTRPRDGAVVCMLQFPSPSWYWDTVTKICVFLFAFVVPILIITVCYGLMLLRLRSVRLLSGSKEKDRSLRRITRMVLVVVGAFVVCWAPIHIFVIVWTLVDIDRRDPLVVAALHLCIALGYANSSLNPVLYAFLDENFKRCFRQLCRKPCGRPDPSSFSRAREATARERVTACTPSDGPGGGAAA
OPRM1-OPRD1 ag – agonists of human mu-delta opioid receptor heterodimerization | cells, OPRM1-OPRD1 heterodimerization, luminescence | P35372+P41143 | AID 504326 | activation, % at 9.3 µM | hit rate 0.3% among 340,000; in the data active = activation above about 18%;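 note: 0% = vehicle-treated cells and 100% = reference agonist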
HTR5A ag – HTR5A agonism, opioid heterodimer counter-screen; P47898; HTR5A agonist assay, luminescence, cell-based; activation, % at 9.3 µM; hit rate 0.61% among 340,000; AID 504692; in the data active = activation mostly above about 9.5%, no sharp cut-off; inactive = mostly below about 7.6%;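 note: 0% = cells with vehicle only and 100% = reference agonist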
HTR5A inv ctr – HTR5A inverse agonism, opioid heterodimer counter-screen. inhibition, % at 9.3 µM. hit rate 0.083% among 340,000. HTR5A cell line, luminescence. AID 504634; in the data active = inhibition mostly above about 23%, no sharp cut-off; inactive = mostly below about 18%;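 note: 0% = cells with DMSO and 100% = no-cell wells with DMSO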
* hit, by the source's call. Shown are actives, neighbours in structure and some others; about 1.1% of the full set was active somewhere.

SMILES	MOR-DOR inv ag	OPRM1-OPRD1 ag	HTR5A ag	HTR5A inv ctr
Cc1cccc2c1N(C)C(=O)C2=O	25.4	-4.4	-2.7	7.0
CCNC(=O)C1CC(=O)N(Cc2ccc3c(c2)OCO3)C(=Nc2ccc(OCC)cc2)S1 (configuration not stated)	2.4	-0.4	9.0*	-6.4
N#Cc1c(-c2ccccc2)nc(-c2cccnc2)[nH]c1=O	8.3	-1.7	3.1	-11.4
CC(=O)c1ccc(N=C2C(=O)Nc3ccccc32)cc1	52.9*	-10.6	-2.4	9.0
COc1cc2sc(NC(=O)c3ccco3)nc2cc1Cl	-13.1	2.8	9.9*	-38.6
COc1ccc(CN2CC(=O)N(c3cc(Cl)ccc3OC)C2=S)cc1OC	-25.7	5.5	-0.8	3.1
Cc1cc(-c2ccccc2)nc(N/N=C/c2cccnc2)n1	-0.1	0.0	11.0*	-27.1
CC(NC(=O)c1ccc(F)cc1)c1ccccc1 (configuration not stated)	8.3	-1.5	10.0*	-9.1
Cc1ccc(N(NC(=O)C(O)(c2ccccc2)c2ccccc2)C(=O)CCl)cc1	-162.3	31.4*	48.2*	10.6
CC(NC(=O)CSc1nc2ccccc2n1C)c1ccccc1 (configuration not stated)	-5.2	0.8	13.9*	-31.2
Cc1cc(Br)c(Oc2cc(NN3CCCCC3)c([N+](=O)[O-])cc2[N+](=O)[O-])c(Br)c1	-1.3	0.2	0.7	-2.1
CCN(CC)c1ccc(C(=C2C=CC(=[N+](CC)CC)C=C2)c2ccccc2)cc1	-229.0	52.3*	-2.1	8.1
CCn1cc(S(=O)(=O)NC(C)c2cc(OC)ccc2OC)cn1 (configuration not stated)	3.3	-0.6	2.3	-5.2
CC(OC(=O)C1CCN(S(=O)(=O)c2ccc3c(c2)OCCO3)CC1)C(=O)NC1(C#N)CCCCC1 (configuration not stated)	2.7	-0.7	-0.9	-4.1
Cc1sc(NC(=O)CSc2nnc(COc3ccccc3)n2C)c(C#N)c1C	-82.0	13.5	3.2	-8.5
COC(=O)c1cc(OC)c(OC)cc1NC(=S)N1CCOCC1	11.4	-2.4	-3.3	11.7
COc1ccc(Cn2nnnc2C(c2cc3cccc(C)c3[nH]c2=O)N2CCN(C)CC2)cc1 (configuration not stated)	-13.4	2.7	0.2	-4.4
CSc1ccc(/C=C/C(=O)OCC(=O)N2CCN(c3ccccc3)CC2)cc1	6.6	-1.2	-3.6	13.2
CCn1nc(C)c(CN2CCC(C(=O)Nc3cccc(-c4cccc(F)c4)c3)CC2)c1C	-2.8	0.6	8.7*	-32.6
O=C(O)c1ccc(NC2=C/C(=N/S(=O)(=O)c3ccccc3)c3ccccc3C2=O)cc1	-144.4	28.2*	-2.6	25.3
O=C(COC(=O)CN1C(=O)c2ccccc2C1=O)Nc1ccccc1[N+](=O)[O-]	-2.6	0.7	-5.7	14.3
Cc1cccn2c(=O)c(/C=C(\C#N)C(N)=O)c(N3CCN(Cc4ccc5c(c4)OCO5)CC3)nc12	5.3	-1.0	11.4*	-39.5
Cc1cccc(N(C)C(=O)CN(C)S(=O)(=O)c2ccc3c(c2)c(=O)n(C)c(=O)n3C)c1	12.0	-2.3	12.5*	-4.0
Cc1cc(C)c(CN2CCN(CCCn3ccc(NC(=O)OCc4ccccc4)nc3=O)CC2)c(C)c1	-9.9	2.1	3.5	-13.2
O=C1N/C(=C/c2cccn2-c2ccc(F)cc2)C(=O)N1Cc1ccccc1F	-22.6	3.6	11.9*	22.0
SMILES	MOR-DOR inv ag	OPRM1-OPRD1 ag	HTR5A ag	HTR5A inv ctr
Fc1ccccc1NC(=S)N1CCN(Cc2ccc3c(c2)OCO3)CC1	7.7	-1.5	12.0*	-5.3
CC(=O)N1c2ccc(S(=O)(=O)N3CCCC3)cc2CC1C(=O)Nc1cc(C)cc(C)c1 (configuration not stated)	9.6	-1.9	-1.6	12.9
C=CCOc1cccc(/C=C2\C(=O)N(Cc3ccc(C)cc3)C(C)=C2C(=O)OC)c1	-1.3	0.3	3.5	0.9
CN(CCO)c1cc(N(C)CCO)c([N+](=O)[O-])cc1[N+](=O)[O-]	-1.4	0.3	11.7*	-3.9
CCOC(=O)c1c(C)sc2c1N(C(=O)CCl)c1cc(Cl)ccc1S2	-176.6	35.6*	18.9*	-41.6
COc1ccc(CCNC(=O)/C=C\c2ccccc2)cc1OC	5.0	-0.9	-1.7	5.8
O=C1Cc2cc(NS(=O)(=O)c3cc(F)ccc3F)cc3c2N1CCC3	2.6	-0.4	-5.6	15.4
CCOc1cc(/C=C2\C(=O)N(Cc3ccc(C)cc3)C(C)=C2C(=O)OC)ccc1O	-9.7	2.3	16.0*	-40.0
Cc1ccc(C)c(N2CCN(C(=O)c3ccc(N4CCCC4=O)cc3)CC2)c1	-3.5	0.6	5.1	2.8
CC[C@]1(C(=O)OC)[C@H]2C(=O)N(Cc3ccccc3)C(=O)[C@H]2[C@H]2CN=C(SCC3CC3)N21	8.6	-1.8	5.3*	-18.1
Cc1cccc(OCC(O)Cn2c(N3CCCCC3)nc3c2c(=O)n(C)c(=O)n3C)c1 (configuration not stated)	17.8	-4.0	8.7	-31.2
O=C(NCc1nnc(SCC(=O)N2CCCCCC2)o1)c1ccco1	6.3	-1.1	11.3*	-22.3
CC(C)(C)c1cc(CCC(=O)NNC(=S)NC(=O)c2ccccc2)cc(C(C)(C)C)c1O	67.5*	-9.3	-29.0	82.2*
CSc1cccc(N=C2C(=O)Nc3ccccc32)c1	51.9*	-10.8	-4.3	15.8
CC(=O)c1ccc(NC(=O)CN2CCN(S(=O)(=O)c3ccc4ccccc4c3)CC2)cc1	0.0	0.0	4.2	-10.3
COc1ccc(NC(=O)CSCC(=O)N2CCN(C(=O)c3ccco3)CC2)cc1	7.9	-1.9	-5.3	13.1
COc1ccc(NS(=O)(=O)c2ccc3c(c2)CCC(=O)N3)cc1O	14.3	-2.6	0.6	-21.3
c1ccc(-c2nc(C3CCCCC3)c3ccccc3n2)cc1	-2.8	0.5	12.8*	-2.4
CN(C)c1nc(SCCOC(=O)Nc2ccccc2)nc(N(C)C)n1	-46.3	9.2	8.8*	14.1
CCCC(=O)NC1=C(C#N)C2(CCCC2)Cc2ccccc21	1.4	-0.3	10.5*	-26.4
Cc1sc2ncnc(NCC(c3ccccc3)N(C)C)c2c1C (configuration not stated)	-40.7	6.3	3.9	-11.0
Cc1ccc(C(=O)N/N=C/c2cc(Br)ccc2O)cn1	-4.6	1.0	10.3*	-38.2
COc1ccc(Cl)cc1NC(=O)CN(C)C(=O)c1cc2c(s1)CCC(C)C2 (configuration not stated)	-13.8	2.7	3.5	-9.5
Cc1onc(C(=O)N2CCN(c3ccccc3)CC2)c1[N+](=O)[O-]	17.4	-3.4	0.2	3.8
CCOC(=O)Nc1sc(C)c(C)c1C(=O)OCC	-35.0	7.2	13.1*	-6.8
SMILES	MOR-DOR inv ag	OPRM1-OPRD1 ag	HTR5A ag	HTR5A inv ctr
C/C(=N\NC(=O)CNc1cccc(Cl)c1C)c1cccs1	-2.2	0.5	-2.3	-11.9
CN(C(=O)COc1ncnc2sccc12)C1CCCCC1	-2.0	0.5	5.6	-15.6
CCOc1ccc2oc(C(=O)Nc3ccc(N4CCOCC4)cc3)c(C)c2c1	-8.2	1.6	13.8*	11.3
CCN1C(=O)N[C@@H](c2ccccc2)[C@@H](C(=O)OC)[C@H]1C	12.0	-2.1	3.0	2.2
C/C(=N\N=C1\NC(=O)C(CC(=O)Nc2ccccc2F)S1)C1CCCCC1 (configuration not stated)	-10.1	1.5	4.8	-0.1
Cn1c(-c2c(N)n(CCCc3ccccc3)c3nc4ccccc4nc23)nc2ccccc21	-313.2	57.9*	0.6	2.9
CC(C)CCNC(=O)C1CCN(S(=O)(=O)c2ccc3c(c2)CC(C)N3C(=O)C2CCC2)CC1 (configuration not stated)	2.8	-0.5	2.8	-10.9
C(=N\Nc1nc2ccccc2[nH]1)/c1c[nH]c2ccccc12	-19.2	3.2	3.4	-8.9
Cc1ccc(NC(=O)c2ncn(CC(=O)NCc3nc4ccccc4[nH]3)n2)cc1C	9.9	-2.0	-1.7	5.7
